Data as given in PubChem BioAssay AID1159580 (chemical genetic matrix, 2015).
Several values for one entry are separate records, joined by “and”; a condition that tells them apart may be missing. Equal entries are not always repeated. Hit rate of the full screen: of about 5,500 compounds, about 2,000 (36%) were called active. Not shown: some 18% with an inconclusive outcome. Rule as the data show it: active = normalized growth mostly below about 0.91 (no sharp cut-off); inconclusive = no clear call, values can overlap the other calls; inactive = mostly above about 0.92. Some of the results follow.

Assay: chemical genetic growth profiling, strain panel (AID 1159580);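 also: tested at 20 µM; growth read once vehicle control cultures reached saturation at 30 °C; 1 = growth at the plate median or of vehicle wells; lower values mean less growth of the strain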
Settings: S. cerevisiae deletion strains, growth OD

Measured: normalized growth

O=C(O)c1ccccc1-c1c2cc(Br)c(=O)cc-2oc2[c]([Hg])c(O)c(Br)cc12
0.834 (inactive) and 0.144 (active): locus YJL095W, strain BCK1, stronger effect = lower value
inactive: locus YAL021C, strain ccr4, stronger effect = lower value 1.01 | locus YAL026C, strain drs2, stronger effect = lower value 1.04 | locus YAL030W, strain snc1, stronger effect = lower value 1.03 | locus YBL061C, strain skt5, stronger effect = lower value 1.04 | locus YBR009C, strain hhf1, stronger effect = lower value 1.03 | locus YBR023C, strain chs3, stronger effect = lower value 1.04 | locus YBR171W, strain sec66, stronger effect = lower value 1.06 | locus YBR229C, strain ROT2, stronger effect = lower value 0.972 | locus YBR231C, strain swc5, stronger effect = lower value 1.04 | locus YCL011C, strain gbp2, stronger effect = lower value 1.05 | locus YCL016C, strain dcc1, stronger effect = lower value 1.06 | locus YCL029C, strain bik1, stronger effect = lower value 0.996 | locus YCR088W, strain abp1, stronger effect = lower value 1.03 | locus YDL005C, strain med2, stronger effect = lower value 1.02 | locus YDL040C, strain nat1, stronger effect = lower value 1.05 | locus YDL074C, strain BRE1, stronger effect = lower value 0.866 | locus YDL101C, strain DUN1, stronger effect = lower value 0.936 | locus YDR001C, strain nth1, stronger effect = lower value 1.04 | locus YDR069C, strain doa4, stronger effect = lower value 1.02 | locus YDR101C, strain arx1, stronger effect = lower value 1.01 | locus YDR159W, strain sac3, stronger effect = lower value 1.05 | locus YDR195W, strain ref2 0.982 | locus YDR297W, strain sur2, stronger effect = lower value 1.04 | locus YDR334W, strain swr1, stronger effect = lower value 1.03 | locus YDR335W, strain msn5, stronger effect = lower value 1.03 | locus YDR392W, strain spt3, stronger effect = lower value 0.796 | locus YEL003W, strain gim4, stronger effect = lower value 1.02 | locus YEL037C, strain rad23, stronger effect = lower value 1.03 | locus YEL061C, strain CIN8 (second series), stronger effect = lower value 1.05 | locus YEL061C, strain CIN8, stronger effect = lower value 0.984 | locus YER015W, strain faa2, stronger effect = lower value 1.04 | locus YER016W, strain bim1, stronger effect = lower value 1.06 | locus YER111C, strain swi4, stronger effect = lower value 1.03 | locus YER155C, strain BEM2 (second series), stronger effect = lower value 1.03 | locus YER155C, strain BEM2, stronger effect = lower value 1.02 | locus YFR010W, strain ubp6, stronger effect = lower value 1.02 | locus YGL167C, strain pmr1, stronger effect = lower value 1.06 | locus YGL173C, strain kem1, stronger effect = lower value 0.973 | locus YGL227W, strain vid30, stronger effect = lower value 1.05 | locus YGL240W, strain doc1, stronger effect = lower value 1 | locus YGL253W, strain hxk2, stronger effect = lower value 1.02 | locus YHR027C, strain rpn1, stronger effect = lower value 1.01 | locus YHR129C, strain ARP1, stronger effect = lower value 0.939 | locus YHR142W, strain chs7, stronger effect = lower value 0.951 | locus YIR030C, strain dcg1, stronger effect = lower value 1 | locus YJL092W, strain hpr5, stronger effect = lower value 1.04 | locus YJL095W, strain BCK1 (second series), stronger effect = lower value 1.03 | locus YJL115W, strain asf1, stronger effect = lower value 1.03 | locus YJL129C, strain trk1, stronger effect = lower value 1.12 | locus YJL134W, strain LCB3, stronger effect = lower value 1.02 | locus YJL154C, strain vps35, stronger effect = lower value 1.04 | locus YJL164C, strain tpk1, stronger effect = lower value 1.01 | locus YJL166W, strain qcr8, stronger effect = lower value 1.02 | locus YJL187C, strain SWE1 (second series), stronger effect = lower value 0.955 | locus YJL187C, strain SWE1, stronger effect = lower value 1.01 | locus YJR043C, strain POL32, stronger effect = lower value 0.868 | locus YJR075W, strain HOC1, stronger effect = lower value 0.946
active: locus YAL013W, strain DEP1, stronger effect = lower value 0.0843 | locus YBR021W, strain FUR4, stronger effect = lower value 0.61 | locus YBR279W, strain paf1, stronger effect = lower value 0.594 | locus YDL035C, strain GPR1, stronger effect = lower value 0.453 | locus YDL134C, strain PPH21, stronger effect = lower value 0.102 | locus YDL185W, strain tfp1, stronger effect = lower value 0.622 | locus YDL192W, strain arf1, stronger effect = lower value 0.0635 | locus YDR137W, strain rgp1, stronger effect = lower value 1.2 [resistant] | locus YDR150W, strain NUM1, stronger effect = lower value 0.732 | locus YDR162C, strain NBP2, stronger effect = lower value 0.736 | locus YDR318W, strain mcm21, stronger effect = lower value 0.07 | locus YDR388W, stronger effect = lower value 0.0603 | locus YDR502C, strain sam2, stronger effect = lower value 0.814 | locus YER110C, stronger effect = lower value 0.655 | locus YER167W, strain BCK2, stronger effect = lower value 0.0686 | locus YGL078C, strain dbp3, stronger effect = lower value 0.0613 | locus YGL086W, strain mad1, stronger effect = lower value 0.0593 | locus YGL248W, strain PDE1, stronger effect = lower value 0.0521 | locus YGR078C, strain PAC10, stronger effect = lower value 0.369 | locus YGR135W, strain pre9, stronger effect = lower value 0.0708 | locus YGR229C, strain SMI1, stronger effect = lower value 0.106 | locus YGR252W, strain gcn5, stronger effect = lower value 0.178 | locus YHR013C, strain ard1, stronger effect = lower value 0.121 | locus YHR030C, strain SLT2, stronger effect = lower value 0.146 and 0.163 | locus YHR079C, strain IRE1 (second series), stronger effect = lower value 0.884 | locus YHR079C, strain IRE1, stronger effect = lower value 0.406 | locus YHR094C, strain hxt1, stronger effect = lower value 0.0904 | locus YHR200W, strain rpn10, stronger effect = lower value 0.0659 | locus YIL066C, strain RNR3, stronger effect = lower value 0.0637 | locus YIL073C, strain SPO22, stronger effect = lower value 0.127 | locus YIL125W, strain kgd1, stronger effect = lower value 0.0621 | locus YJL168C, strain set2, stronger effect = lower value 0.0944 | locus YJR066W, strain TOR1, stronger effect = lower value 0.439
